This is one part of a sample in which hits are shown more often than they occur.
Vaccinia Venus: inhibitors of vaccinia virus (Venus reporter). 0.46% of 330,000 active. AID 720580. Potency, µM (top dose mostly 36.5 µM), without a hit: at the top dose activity change, negative = inhibition, most hits filed as inhibitors. Vaccinia virus Venus reporter expression, fluorescence; calls by dose curve; tested in A549 cells; note: potency is the fitted concentration of half-maximal effect; % is set by controls: 0 for no effect and ±100 for the full control effect; nearly all actives have a fitted effect of over 30% in size
CHX counter: counter-screen for Shiga toxin inhibitors: cycloheximide protein synthesis inhibition. cell reporter, cycloheximide protein synthesis inhibition counterscreen. 12% of 300,000 active. max response, %; in the data active = max response mostly above about 13%, no sharp cut-off; inactive = mostly below about 14%; note: read at 38.3 µM for the half of the compounds with a filed dose; 0% is about no effect
Shiga inhibitor: blocks Shiga toxin action in Vero cells. Vero cells, Shiga toxin protein synthesis inhibition reporter. AID 2315. inhibition, % at 38.7 µM. 9.2% of 290,000 active; in the data active = inhibition mostly above about 28%, no sharp cut-off; inactive = mostly below about 43%; note: 0% is about no effect
MARV entry inh: Marburg virus entry inhibition; Marburg virus pseudotyped entry inhibition, cell reporter; Potency, µM (top dose mostly 37.8 µM), without a hit: top-dose activity change, negative = inhibition, usual class: inhibitors; 1.8% of 300,000 active; AID 540276; calls by dose curve; tested in HEK293 cells; note: potency is the fitted concentration of half-maximal effect; % is set by controls: 0 for no effect and ±100 for the full control effect
LASV entry inh: Lassa virus entry inhibition. Lassa virus pseudotype entry inhibition, cell reporter. Potency, µM (doses to about 37.9 µM), inactives show at the top dose activity change, negative = inhibition, usual class: inhibitors. 1.2% of 300,000 active; calls by dose curve; tested in HEK293 cells; note: potency is the fitted concentration of half-maximal effect; % is set by controls: 0 for no effect and ±100 for the full control effect; nearly all actives have a fitted effect of over 50% in size
VACV mCherry inh: inhibitors of vaccinia virus infection (mCherry reporter signal); Vaccinia virus mCherry reporter infection, fluorescence; Potency, µM (titrated, usually from 36.5 µM), for the others: at the top dose activity change, negative = inhibition, most hits filed as inhibitors; 0.63% of 310,000 active; AID 720579; calls by dose curve; tested in A549 cells; note: potency is the fitted concentration of half-maximal effect; % is set by controls: 0 for no effect and ±100 for the full control effect; nearly all actives have a fitted effect of over 35% in size
Active calls of the source: *; [ ] = another dose, or the depositor's remark.

What do the screens show for `Cc1c(C(=O)NCC2CCCO2)oc2c(Cl)cccc12` (configuration not stated)?
Vaccinia Venus: -11.5%; MARV entry inh: 15.5%; LASV entry inh: 6.3%[46.1 µM]; VACV mCherry inh: -7.5%

Results for NC(=O)CC(NC(=O)c1ccc(Br)cc1)c1ccc(N2CCCCCCC2)c([N+](=O)[O-])c1 (configuration not stated) ?
Vaccinia Venus: inconclusive; CHX counter: -2.1; Shiga inhibitor: -3.1; VACV mCherry inh: -22.9%

How did COc1ccc(Sc2cnn(-c3ccccc3)c(=O)c2Cl)cc1 do in these assays?
Vaccinia Venus: inconclusive; CHX counter: 1.8; Shiga inhibitor: -12.4; MARV entry inh: -0.9%; LASV entry inh: inconclusive; VACV mCherry inh: 12.6µM*

How did Cc1ccc(NCCC(=O)c2cccc([N+](=O)[O-])c2)c(C)c1 do in these assays?
Vaccinia Venus: -18.9%; CHX counter: 35.0*; Shiga inhibitor: 0.0; MARV entry inh: 20.7%; LASV entry inh: inconclusive; VACV mCherry inh: -15.3%

What do the screens show for `COc1ccc(-c2cn3nc(N4CCC(C(=O)Nc5ccccc5OC)CC4)sc3n2)cc1`?
Vaccinia Venus: -12.1%; LASV entry inh: 23.1%[46.1 µM]; VACV mCherry inh: -12.2%

How did C/C(CC(=O)NC12CC3CC(CC(C3)C1)C2)=N\NC(=O)c1cnccn1 do in these assays?
Vaccinia Venus: 1.6%; CHX counter: 7.2; Shiga inhibitor: 20.2; MARV entry inh: 7.3%[46.1 µM]; VACV mCherry inh: -6.7%

What do the screens show for `COc1cccc(N2C(=O)CC(N3CCc4ccccc43)C2=O)c1` (configuration not stated)?
Vaccinia Venus: -2.9%; CHX counter: 23.7*; Shiga inhibitor: 35.0*; MARV entry inh: -2.5%; LASV entry inh: 16.7%; VACV mCherry inh: -15.0%

What do the screens show for `Cc1cc(C(=O)C(=O)Nc2nnc(C(C)C)s2)c(C)n1-c1ccccc1`?
Vaccinia Venus: -3.5%; MARV entry inh: -12.9%[46.1 µM]; LASV entry inh: -7.8%[46.1 µM]; VACV mCherry inh: -5.3%

How did COc1ccc2c(CC(=O)NCCN3C(=O)S/C(=C\c4cccnc4)C3=O)coc2c1 do in these assays?
Vaccinia Venus: -10.7%; CHX counter: 1.2; Shiga inhibitor: 20.0; MARV entry inh: 10.3%; LASV entry inh: inconclusive; VACV mCherry inh: inactive

What do the screens show for `CCOc1ccccc1NC(=O)NCc1ccc2c(c1)OCO2`?
Vaccinia Venus: -9.8%; CHX counter: 1.2; Shiga inhibitor: -4.0; MARV entry inh: 12.7%[46.1 µM]; LASV entry inh: 29.3%[46.1 µM]; VACV mCherry inh: -12.6%

What do the screens show for `Cc1noc(-c2ccc(-c3noc(-c4ccccc4)n3)cc2)n1`?
Vaccinia Venus: -1.3%; LASV entry inh: 2.1%[46.1 µM]; VACV mCherry inh: -4.8%

How did CC(C)CNc1nnnc2c1sc1nc(N3CCOCC3)c3c(c12)CC(C)(C)SC3 do in these assays?
Vaccinia Venus: -16.0%; CHX counter: -2.4; Shiga inhibitor: -18.8; MARV entry inh: inconclusive; LASV entry inh: 14.1µM*; VACV mCherry inh: inconclusive

How did O=C(CCc1nnc(-c2ccc(-c3ccccc3)cc2)o1)NCCc1ccccn1 do in these assays?
Vaccinia Venus: -8.5%; CHX counter: 17.8*; Shiga inhibitor: 58.7; MARV entry inh: inconclusive; LASV entry inh: inconclusive; VACV mCherry inh: -7.1%

Results for CCCN1CNc2c(c(=O)[nH]c(=S)n2CCc2cc(C)cc(C)c2)C1 ?
Vaccinia Venus: -23.5%; VACV mCherry inh: inactive

Results for COc1ccc(-c2nnc(SCCOc3cccc(C)c3)n2N)cc1 ?
CHX counter: 1.5; Shiga inhibitor: -4.5; MARV entry inh: 5.7%; LASV entry inh: inconclusive

Results for c1ccc(C2=Nn3c(nnc3-c3ccco3)SC2)cc1 ?
Vaccinia Venus: -18.4%; CHX counter: -3.0; Shiga inhibitor: 19.5; MARV entry inh: -10.5%[46.1 µM]; LASV entry inh: 4.7%[46.1 µM]; VACV mCherry inh: -14.4%

How did COc1ccccc1C(=O)Oc1ccc2ccc(O)cc2c1 do in these assays?
CHX counter: 39.5*

How did O=C(Nc1ccc2ccccc2n1)C1CCCCC1 do in these assays?
Vaccinia Venus: -8.6%; CHX counter: 72.8*; Shiga inhibitor: 52.8; MARV entry inh: inconclusive; LASV entry inh: -13.1%[46.1 µM]; VACV mCherry inh: -13.9%

How did Brc1ccc(Oc2ccc(Br)cc2Br)c(Br)c1 do in these assays?
Vaccinia Venus: -4.5%; MARV entry inh: -3.3%; VACV mCherry inh: inactive

Results for Cc1nc(-c2cccc(Br)c2)ccc1C(=O)O ?
Vaccinia Venus: 4.2%; CHX counter: -4.2; Shiga inhibitor: 4.4; MARV entry inh: -20.2%; LASV entry inh: 22.6%; VACV mCherry inh: -2.6%

What do the screens show for `Cc1ccccc1COc1ccc(/C(O)=C2\C(=O)C(=O)N(CCCn3ccnc3)[C@H]2c2ccco2)cc1`?
MARV entry inh: 20.6%

What do the screens show for `COc1cccc(NC(=O)c2oc3ccccc3c2NC(=O)c2ccccc2C)c1`?
Vaccinia Venus: -2.9%; MARV entry inh: 0.3%[46.1 µM]; LASV entry inh: 7.3%[46.1 µM]; VACV mCherry inh: -10.6%

What do the screens show for `Cc1nc2ccc(S(=O)(=O)Nc3cc(-c4nc5cccnc5s4)ccc3C)cc2s1`?
Vaccinia Venus: -19.5%; CHX counter: 74.9*; Shiga inhibitor: 85.4*; MARV entry inh: -29.2%; LASV entry inh: -18.2%; VACV mCherry inh: -10.0%

How did CN(C)c1ccc(NC(=O)c2ccc3nsnc3c2)cc1 do in these assays?
Vaccinia Venus: -20.5%; CHX counter: 46.1*; Shiga inhibitor: 160.0*; MARV entry inh: inconclusive; LASV entry inh: inconclusive; VACV mCherry inh: -1.5%

Results for CSc1cccc(NC(=O)c2ccco2)c1 ?
Vaccinia Venus: -9.1%; CHX counter: 30.5*; Shiga inhibitor: 107.7*; MARV entry inh: 12.2%; LASV entry inh: 14.8%; VACV mCherry inh: -6.2%

Results for CC(C)N1C(=O)CCC1C(=O)NCc1cccs1 (configuration not stated) ?
Vaccinia Venus: -2.1%; CHX counter: 43.5*; Shiga inhibitor: 72.5; MARV entry inh: 21.6%[46.1 µM]; LASV entry inh: 15.2%; VACV mCherry inh: 1.2%

Results for CSc1ccc(/C=N/Nc2cccc(C(=O)O)c2)cc1 ?
Vaccinia Venus: -13.3%; CHX counter: 91.8*; Shiga inhibitor: active; MARV entry inh: inconclusive; LASV entry inh: 0.891µM*; VACV mCherry inh: -7.8%

How did Cc1ccccc1C(=O)OCCN1CCOCC1 do in these assays?
Vaccinia Venus: -5.6%; CHX counter: 23.4*; Shiga inhibitor: -2.2; MARV entry inh: inconclusive; LASV entry inh: 13.4%; VACV mCherry inh: inactive

What do the screens show for `FC(F)(F)Oc1ccc(Nc2nc3ccccc3o2)cc1`?
Vaccinia Venus: -2.0%; CHX counter: 33.1*; Shiga inhibitor: 76.8*; MARV entry inh: 15.9%; LASV entry inh: 31.6%; VACV mCherry inh: -8.1%

Results for O=C(Nc1ccc(F)cc1)C(Cc1ccccc1)n1cccc1 (configuration not stated) ?
Vaccinia Venus: -15.3%; CHX counter: -4.7; Shiga inhibitor: 0.9; MARV entry inh: inconclusive; LASV entry inh: inconclusive; VACV mCherry inh: inactive

Results for CCOc1ccc(NC(C)=O)cc1 ?
Vaccinia Venus: -7.0%; CHX counter: 1.7; Shiga inhibitor: -1.3; VACV mCherry inh: -15.1%

How did CCOC(=O)c1ccccc1-c1csc(NS(=O)(=O)c2ccc(Cl)cc2)n1 do in these assays?
Vaccinia Venus: -13.6%; CHX counter: 0.6; Shiga inhibitor: -10.9; MARV entry inh: -7.7%[46.1 µM]; LASV entry inh: -22.2%; VACV mCherry inh: -21.2%
